From PubChem BioAssay (NCI)
Compounds without any hit were thinned out: in the full panel of roughly 79,000, 15% have a hit. No stated cut-off is given here; in the data, active means growth inhibition above about 70%; inactive means the rest.

Columns and labels:
[1] = NCI Yeast Anticancer Drug Screen. Data for the rad50 strain (AID 155);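 further: 0% = growth of vehicle-only cultures of the same strain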; settings: S. cerevisiae rad50 strain growth inhibition; at 50.0 µM; active compounds read high
Outline: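 Growth of the mutant yeast was measured after compound exposure and referenced to vehicle-treated cultures.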

[2] = NCI Yeast Anticancer Drug Screen. Data for the mec2-1 strain (AID 157); settings: S. cerevisiae mec2-1 strain, at 50.0 µM, active compounds read high
Outline: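 Vehicle-treated cultures served as reference for growth inhibition of compound-exposed mec2-1 yeast.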

[3] = NCI Yeast Anticancer Drug Screen. Data for the sgs1 mgt1 strain (AID 161);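 further: 0% = growth of cultures given vehicle only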; settings: S. cerevisiae sgs1 mgt1 strain, at 50.0 µM, active compounds read high
Outline: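 Test agents were incubated with a DNA-repair-mutant yeast strain. Growth was then read and compared against vehicle-treated controls.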

[4] = NCI Yeast Anticancer Drug Screen. Data for the cln2 rad14 strain (AID 165);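 further: 0% = growth equal to vehicle treated cultures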; settings: S. cerevisiae cln2 rad14 strain, at 50.0 µM, active compounds read high
Outline: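 Each compound was tested on cln2 rad14 yeast. Inhibition of growth was calculated against vehicle-exposed controls.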

[5] = NCI Yeast Anticancer Drug Screen. Data for the bub3 strain (AID 167); settings: S. cerevisiae bub3 mutant strain, at 50.0 µM, active compounds read high
Outline: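 Whole-cell yeast assay. The mutant strain was incubated with compounds, and growth inhibition was determined by comparison with vehicle-treated cells.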

[6] = NCI Yeast Anticancer Drug Screen. Data for the mlh1 rad18 strain (AID 175); settings: S. cerevisiae mlh1 rad18 strain growth inhibition; at 50.0 µM; active compounds read high
Outline: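 Vehicle-treated cultures served as the reference for growth inhibition in a yeast strain carrying DNA damage repair alterations exposed to each compound.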

Measured: growth inhibition

O=C(CC(C(=O)c1ccsc1)c1cccs1)c1cccs1 (stereo unspecified)
inactive: [1] 50.9% | [2] 14.2% | [3] 57.3% | [4] 36.4% | [5] 59.6% | [6] 33.8%

CCOc1ccc2nc(NC(=O)/C(CC(=O)CC(C3=C(O)c4ccccc4CC3=O)c3ccccc3)=N\O)sc2c1 (stereo unspecified)
inactive: [1] -0.85% | [2] -7% | [3] -12.6% | [4] -18.6% | [5] -0.25% | [6] -20.1%

CC(C)(O)c1cc2nc3ccccc3nc2n1CCO
inactive: [1] -19.6% | [2] -22.4% | [3] 8.45% | [4] 4.25% | [5] 4.25% | [6] -14.4%

O=C1CSC(=S)N1N1C(=O)CSC1=S
inactive: [1] -24.8% | [2] -7.8% | [3] -21.5% | [4] -12.3% | [5] 5.55% | [6] -12.4%

Nc1ccc(O)c(C(=O)O)c1
inactive: [1] 24.1% | [2] 11.2% | [3] 11.2% | [4] 0.8% | [5] 1.35% | [6] 26.6%

Cn1nnnc1NN(c1nnnn1C)C1C=CCC=C1
inactive: [1] 6.4% | [2] -6% | [3] 0% | [4] -18% | [5] 1.95% | [6] -10.7%

CC(=O)c1cc(C)c(C)cc1C
inactive: [1] -13.9% | [2] 7.6% | [3] -2.5% | [4] -12% | [5] 1.65% | [6] -12.5%

COC1=C(c2c[nH]c3ccc(CC=C(C)C)cc23)C(=O)C(OC)=C(c2c[nH]c3ccc(CC=C(C)C)cc23)C1=O
inactive: [1] 30.5% | [2] 6.5% | [3] 13.6% | [4] 19.4% | [5] -1.1% | [6] 29.6%

Clc1ccc(/C=C/c2ccc3ccccc3n2)cc1
inactive: [1] -2.65% | [2] -11.6% | [3] -13% | [4] -28.3% | [5] -14% | [6] 12%

COc1cc(/C=C/C(=O)Oc2ccccc2)ccc1C(=O)O/C=C/c1ccccc1
inactive: [1] 3.65% | [2] -4.7% | [3] 1.85% | [4] 21.4% | [5] -5.15% | [6] 13.5%

O=C(Nc1cccc(Cl)c1)c1cc2cc(N=Nc3ccc(Br)cc3)ccc2oc1=O
inactive: [1] 36.4% | [2] 33.6% | [3] 27% | [4] 29.1% | [5] 9.45% | [6] 18.2%

CCCOC(=O)/C=C(\Cl)C(=O)OCCC
inactive: [1] -0.95% | [2] 4.15% | [3] 0.65% | [4] -23.2% | [5] -45.6% | [6] -5.8%

CCCCCCCCCCCCCCCCCCNC(=O)N(C)Cc1ccccc1
inactive: [1] 17.5% | [2] 1.65% | [3] -0.65% | [4] -4.75% | [5] -1% | [6] -8.05%

CC(=O)Oc1cc(C)c(OC(C)=O)c(C)c1C
inactive: [1] -12.8% | [2] -27.4% | [3] -2.15% | [4] -9.3% | [5] 10.3% | [6] 6.3%

CN(C)C(=N)N
inactive: [1] -28.9% | [2] 6.3% | [3] -27.4% | [4] -21.6% | [5] -0.7% | [6] -18.4%

COc1ccc(C(C)=O)c(O)c1OC
inactive: [1] -3.3% | [2] 4.7% | [3] 9.1% | [4] -3.35% | [5] -3.1% | [6] 3%

O=[N+]([O-])c1cccc2c1ccc1nonc12
inactive: [1] 17.2% | [2] -5.15% | [3] 2.55% | [4] -52.1% | [5] -15.8% | [6] 20.5%

O=C(C[n+]1ccccc1Cc1ccccc1)c1ccccc1
inactive: [1] -6.6% | [2] -4.2% | [3] -14% | [4] -11.6% | [5] -11.4% | [6] -17.9%

COc1ccc(OC)c2c(C(C)=O)cccc12
inactive: [1] -35% | [2] -42.1% | [3] -4.2% | [4] -12.8% | [5] -17.2% | [6] -21.7%

O=C1c2ccccc2C(=O)C2C1C1C(=O)c3ccccc3C(=O)C21 (stereo unspecified)
inactive: [1] -14.6% | [2] -1.5% | [3] 2.45% | [4] -20.2% | [5] -8.6% | [6] 24.6%

CCCCCCCCCCCCCCCCN1C(=O)C2C(C1=O)C1(Cl)C(Cl)=C(Cl)C2(Cl)C1(Cl)Cl (stereo unspecified)
inactive: [1] 7.85% | [2] -6.3% | [3] -2.55% | [4] -0.65% | [5] -4.6% | [6] 10.2%
